High-throughput results (PubChem BioAssay)
TTR transcr act: activators of transthyretin transcription. 92,000 tested, 1.3% active. activation, % at 16.7 µM. SH-SY5Y TTR promoter Gaussia luciferase, luminescence; 100% = recombinant luciferase protein wells;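 active = activation above the mean of all tested compounds plus 3 SD, cut at about 9.5% in these data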;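 also: cells exposed to compounds for one day before reading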
HuH7 TTR inh: decreases TTR transcription in HuH7 cells in activator counter-screen; shares compounds with TTR transcr act; HuH7 TTR promoter-Gaussia luciferase reporter, luminescence; inhibition, % at 16.7 µM; 1,100 tested, 4% active; AID 1117279;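 active = average inhibition above the solvent-only control wells' mean plus 3 SD, cut at about 15% in these data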;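 also: inhibitors lower well luminescence so higher value means more inhibition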
TTR up confirm: human TTR transcription activation, confirmation; shares compounds with TTR transcr act; SHSY5Y TTR promoter Gaussia luciferase, luminescence; 100% = purified Lucia enzyme wells, no cells; activation, % at 16.7 µM; 1,100 tested, under 10 active; AID 1117280;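 active = mean activation above a set limit taken from the earlier primary screen, cut at about 11% in these data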
Of the large screens only hits and unclear results are named; the others gave an inactive call (follow-up assays come after a bar, where shown). Shown is part of a subset that was picked to be rich in hits.

CCc1ccccc1NNC(=O)c1snnc1C	none
c1nc(NCC2CCCOC2)c2cc(-c3ccc4c(c3)OCO4)ccc2n1 (stereo not drawn)	none
CCCC/C=C1/[C@@H](C(C)C)N(Cc2ccc3c(c2)OCO3)C2=N[C@H](c3ccccc3)CC(=O)N21	none
CCCCCCCOC(=O)C1=C(C)Nc2ncnn2C1c1cccs1 (stereo not drawn)	none
CN1CCN(C2CN(Cc3ccccc3)S(=O)(=O)C2)CC1 (stereo not drawn)	none
O=C(NCc1ccccc1)N1CCC(Cc2ccccc2)CC1	none
COc1ccc(NC(C)=O)cc1NC(=O)C1CCN(C(=O)Nc2ccccc2)CC1	none
O=C(OCC#CCSc1nnc(-c2cccc3ccccc23)o1)c1ccc(OC(F)F)cc1	none
CN1C(=O)[C@@](O)(c2cccn2C)c2cc(Cl)ccc21	none
CC(=O)N[C@@H](C)C(=O)N1CCN(S(=O)(=O)c2ccc(Cl)cc2)CC1	none
CCOC(=O)C(NC(=O)NCc1cccc(C(F)(F)F)c1)(OCC)C(F)(F)F (stereo not drawn)	none
Cc1cc(=O)n(C(C)Cc2ccccc2)n1C(C)Cc1ccccc1 (stereo not drawn)	TTR transcr act 16.7 | HuH7 TTR inh inactive | TTR up confirm inactive
COc1ccc(NC(=O)c2cc(C)on2)cc1OC	none
COc1ccc(C(=O)N2CCN(C(=O)C3COc4ccccc4O3)CC2)cc1 (stereo not drawn)	none
Cc1cc(-c2ccccc2)nc(-c2ccccc2)c1C	TTR transcr act 19 | HuH7 TTR inh inactive | TTR up confirm inactive
COc1ccc(CNC(=O)C2(CC3CC(c4ccccc4)=NO3)CCN(C(=O)CCCCCBr)CC2)cc1 (stereo not drawn)	none
COc1ccccc1N1CCN(S(=O)(=O)CCNC(=O)C2CCCC2)CC1	none
CCn1c(SCC(=O)Nc2cccc(OC)c2)nc2ccccc2c1=O	none
Cc1ccc(S(=O)(=O)N2CC(O)CC2C(=O)NCc2ccc3c(c2)OCO3)cc1 (stereo not drawn)	TTR transcr act 15 | HuH7 TTR inh inactive | TTR up confirm inactive
O=C(COC(=O)c1cccc(F)c1)Nc1cccnc1Cl	none
FC(F)(F)Oc1cccc(Cn2ccc3ccc(-c4ccc5ccn(Cc6ccccc6)c5c4)cc32)c1	none
S=C(Nc1ccc(Br)cc1)OCCN1CCCC12CCC(c1ccccc1)CC2 (stereo not drawn)	none
C/C(=N\NC(=O)CSc1nc(C)cc(C)n1)c1cccs1	none
CCOC(=O)C1CCN(S(=O)(=O)c2ccc3c(c2)NC(=O)CS3)CC1	TTR transcr act 11 | HuH7 TTR inh inactive | TTR up confirm inactive
O=C(c1cc2ccccc2o1)N1CCN(C/C=C/c2ccccc2)CC1	none
O=C(NC1CCCC1)C1c2ccccc2C(=O)N1CCCN1CCOCC1 (stereo not drawn)	none
O=C(CN1CCc2ccccc2C1)Nc1ccc(F)cc1	none
CCn1c(=O)cc(OCC(=O)NCCc2ccc(OC)c(OC)c2)c2ccccc21	none
Cc1ccc(CCNC(=O)CCNS(=O)(=O)c2ccc3c(c2)c(=O)n(C)c(=O)n3C)cc1	TTR transcr act 9.9 | HuH7 TTR inh inactive | TTR up confirm inactive
Cc1ccc(Cc2c(-c3ccccc3)nc3cc(C)c(Br)c(C)n23)cc1	TTR transcr act 12 | HuH7 TTR inh inactive | TTR up confirm inactive
COC(=O)[C@]12C[C@H](CC(=O)N3CCN(C(=O)C4CC4)CC3)C(=O)N(CCc3ccc(OC)c(OC)c3)C1=C[C@H](COCc1ccccc1)O[C@@H]2C	none
C[C@H]1[C@@H](NC(=O)c2ccc(Cl)cc2)CC[C@@]23CCCN2C(=O)CCC[C@@H]13	none
Cc1ccc(S(=O)(=O)N(C)c2ccc(C(=O)NCC(c3ccccc3)N3CCCC3)cc2)cc1 (stereo not drawn)	none
CCOC(=O)C(NC(=O)c1cccc(Cl)c1)(OCc1ccc(F)cc1)C(F)(F)F (stereo not drawn)	TTR transcr act 24.5 | HuH7 TTR inh inactive | TTR up confirm inactive
COc1ccccc1NS(=O)(=O)c1cc(NC(C)=O)ccc1N1CCCCC1	none
CCOC(=O)c1ccccc1S(=O)(=O)N1CCN(c2nc(-c3cccs3)nc3ccccc23)CC1	none
O=C(Nc1ccc(Cl)cc1Cl)O[C@@H]1CC[C@@]23CCCN2C(=O)CCC[C@H]3C1	none
Cc1ncc(NS(=O)(=O)c2ccc(N)cc2)nc1C	none
CC1=C(C#N)C(NC(=O)c2ccc(C)cc2)(C(F)(F)F)C(=O)N1 (stereo not drawn)	none
CC(NC(=O)C1CCC1)c1ccc2c(c1)OCO2 (stereo not drawn)	none
O=C(NCc1cccnc1)O[C@H]1CC[C@@]23CCCN2C(=O)CCC[C@H]3C1	none
O=C(NCCc1nc2ccccc2n1CCOc1ccc2cccnc2c1)C1CCCCC1	none
O=C(Nc1ccc2c(c1)OCO2)c1ccc(Br)o1	none
Cc1ccccc1Nc1cccc2nonc12	TTR transcr act 18 | HuH7 TTR inh inactive | TTR up confirm inactive
Cc1cc(C)c(OCC(=O)Nc2ccccc2N2CCOCC2)c(C)c1	none
CCOC(=O)C(=O)Nc1ccccc1C#N	TTR transcr act 25 | HuH7 TTR inh inactive | TTR up confirm inactive
COC(=O)[C@]12C[C@H](CC(=O)N3CCCCC3)C(=O)N(Cc3ccc(Cl)cc3Cl)C1=C[C@H](C1CCCC1)O[C@@H]2C	none
CCC(CO)Nc1ccn2nc(-c3ccccc3)cc2n1 (stereo not drawn)	TTR transcr act 26 | HuH7 TTR inh inactive | TTR up confirm inactive
CCOc1ncccc1C(=O)Nc1ccccc1N1CCOCC1	none
CN(c1ccccc1)S(=O)(=O)c1cccc(NC(=O)CSc2nnc(C3CC3)n2C)c1	none
NS(=O)(=O)c1ccc(NNC(=O)c2ccc(F)cc2F)cc1	none
Cc1ccc(C(=O)CC2SC(N)=NC2=O)cc1 (stereo not drawn)	TTR transcr act 20 | HuH7 TTR inh inactive | TTR up confirm inactive
CCN(CC)CCCNC(=O)C1(N[C@@H](Cc2c[nH]c3ccccc23)C(=O)NCC(OC)OC)CCCCC1	none
C[C@@H]1COC(=O)[C@@H](CC(=O)OC(C)(C)C)C/C=C\C[C@@H](CC(=O)N[C@H](CO)Cc2ccccc2)C(=O)N1	none
Cc1cc(C)c(CN2CCN(C(=O)Cn3cc(C)c(=O)[nH]c3=O)CC2)c(C)c1	none
COC(=O)[C@]12C[C@H](CC(=O)N3CCC(c4ccccc4)CC3)C(=O)N(Cc3ccc(Cl)cc3Cl)C1=C[C@H](COCc1ccccc1)O[C@@H]2C	none
Cc1cc(OCc2cc3c(cc2Cl)OCO3)c2c(C)cc(=O)oc2c1	TTR transcr act 11 | HuH7 TTR inh inactive | TTR up confirm inactive
CCOC(=O)C(NC(=O)c1ccccc1)(OCC1(CC)COC1)C(F)(F)F (stereo not drawn)	none
COc1ccc(CNc2ncc(-c3ccccc3)n2C)c(OC)c1OC	TTR transcr act 11 | HuH7 TTR inh inactive | TTR up confirm inactive
COC(=O)C1CN(Cc2ccccc2)CCS(=O)(=O)N1Cc1cn(Cc2cccc(Cl)c2)nn1 (stereo not drawn)	none
CCCC1CCC2(CCCN2CCOC(=S)NCc2cccc(C)c2)CC1 (stereo not drawn)	none
Fc1cccc(Cn2ccc3ccc(-c4ccc5ccn(Cc6cccc(F)c6)c5c4)cc32)c1	none
O=C(NC1CC1)C1CCN(c2ccc(S(=O)(=O)N3CCOCC3)cc2Cl)CC1	none
COC(=O)NC1(C(F)(F)F)C(=O)NC(C)=C1C(=O)OC (stereo not drawn)	TTR transcr act 19 | HuH7 TTR inh inactive | TTR up confirm inactive
N#CC1C(=N)Cc2ccccc2-c2ccccc21 (stereo not drawn)	none
COc1ccc(C=NN=C2c3ccccc3-c3ccccc32)cc1OC	none
